In the supplement of paper PMC7184167:
Structures can show the parent of a compound that is named as a salt.

Each compound was assayed on replication-induced senescent mouse newborn dermal fibroblasts (NBF) (assay: relative cell viability of senescent cells (fraction); higher = less killing of senescent cells). Details: 1 µM; 3 days.
Experimental: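 Replication-induced senescent newborn mouse skin fibroblasts (NBFs) in 24-well plates were treated with a Selleck FDA-approved drug library at 1 µM for 3 days.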
In the case of `COc1ccc(CC2c3cc(OC)c(OC)cc3CC[N+]2(C)CCC(=O)OCCCCCOC(=O)CC[N+]2(C)CCc3cc(OC)c(OC)cc3C2Cc2ccc(OC)c(OC)c2)cc1OC` (configuration not stated) [Atracurium Besylate], the relative cell viability is reported as 1.07.
Compound `COc1cc(Nc2nc3ccccc3nc2NS(=O)(=O)c2ccc(NC(=O)c3ccc(C)c(OC)c3)cc2)cc(OC)c1` has a relative cell viability of 0.969.
Work on `CNC(=C[N+](=O)[O-])NCCSCc1csc(CN(C)C)n1` [Nizatidine] yielded a relative cell viability of 0.956.
In the case of `CC(C)[C@H](N)C(=O)OCCOCn1cnc2c(=O)nc(N)[nH]c21` [Valaciclovir HCl], the relative cell viability is reported as 0.909.
`C[C@](N)(Cc1ccc(O)c(O)c1)C(=O)O` [Methyldopa] showed a relative cell viability of 0.971.
Work on `Nc1ncn([C@H]2C[C@H](O)[C@@H](CO)O2)c(=O)n1` [Decitabine] yielded a relative cell viability of 0.211.
In the case of `CCCCCOC(=O)Nc1nc(=O)n([C@@H]2O[C@H](C)[C@@H](O)[C@H]2O)cc1F` [Capecitabine], the relative cell viability is reported as 0.891.
`CS(=O)(=O)N1CCN(Cc2cc3nc(-c4cccc5[nH]ncc45)nc(N4CCOCC4)c3s2)CC1` [Pictilisib (GDC-0941)] gave a relative cell viability of 0.681.
Work on `CNCc1ccc(-c2[nH]c3cc(F)cc4c3c2CCNC4=O)cc1` yielded a relative cell viability of 0.0458.
Work on `Cc1cn([C@H]2C=C[C@@H](CO)O2)c(=O)[nH]c1=O` [Stavudine (d4T)] yielded a relative cell viability of 0.893.
Compound `C[C@@H](c1ncncc1F)[C@](O)(Cn1cncn1)c1ccc(F)cc1F` [Voriconazole] has a relative cell viability of 0.928.
For `CCc1c2c(nc3ccc(OC(=O)N4CCC(N5CCCCC5)CC4)cc13)-c1cc3c(c(=O)n1C2)COC(=O)[C@]3(O)CC` [Irinotecan], the relative cell viability was 0.893.
